In PubChem BioAssay AID651780 (The Scripps Research Institute Molecular Screening Center, 2012):
About 1,800 (75%) of roughly 2,400 compounds were called active. So high a share suggests a set chosen from earlier hits. Not all results are given here. Values without a mark were called inactive. Rule as the data show it: active = inhibition above about 22%; inactive = the rest.

Assay: nonselective antagonists in TAAR1 counter-screen cells, counter-screen for hTAAR1 antagonist project, cell-based, fluorescence, calcium (AID 651780);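 also: CHO-Ga16 host cells stimulated with ATP at an EC80 level; 0% = agonist EC80 plus vehicle and 100% = vehicle without agonist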
Conditions: counterscreen cell line, antagonist mode, at 3 µM, stronger effect = higher value
With CC(=O)OCCN(CCCn1c(-c2ccncc2)nc2ccccc21)c1nc(-c2ccc(C)cc2)cs1 the inhibition was 24.1% (active). Work on CCc1ccc2c(c1)NC(=O)C2(C)Cc1ccc(OC(F)(F)F)cc1 (stereo not given) yielded an inhibition of 4.79%. With CC(=O)n1cc([C@H]2C=C(C(=O)N3CCOCC3)O[C@@H](OCc3ccc(CO)cc3)C2)c2ccccc21 the inhibition was 24.4% (active). In the case of NNC(=O)CNC(c1ccccc1)c1cc(Cl)ccc1NC(=O)c1ccccc1 (stereo not given), the inhibition is reported as 22.9% (active). With O=C(NCC1CCCO1)c1cc2c([nH]c3ccccc32)c(-c2ccc(F)cc2)n1 (stereo not given) the inhibition was 30.9% (active). For O=C(COC(=O)CCCSc1nc2ccccc2[nH]1)Nc1ccc(Oc2ccccc2)cc1, the inhibition was 39.8% (active). For CC(C)N(Cc1ccccc1)C(=O)COC(=O)c1ccccc1SCC(=O)N1CCCC1, the inhibition was 30.8% (active). For C=CCn1c(SCc2cccc(F)c2)nc2cc(C(=O)N3CCC(C(N)=O)CC3)ccc2c1=O, the inhibition was 25.6% (active). With CC(C)Oc1cc(F)ccc1-c1cc(C(=O)Nc2ccc(F)cc2)[nH]n1 the inhibition was 26.3% (active). With Cc1cc(Br)ccc1NC(=O)c1cnc(N2CCN(c3ccccn3)CC2)c2ccccc12 the inhibition was 38.4% (active). In the case of COc1ccc(-c2nn(-c3ccccc3)cc2C(=O)Nc2nccs2)cc1OC, the inhibition is reported as 24.8% (active). In the case of CNC(=O)c1ccsc1NC(=O)c1ccc(S(=O)(=O)N2CCc3ccccc32)cc1, the inhibition is reported as 32.3% (active). In the case of COc1ccc(S(=O)(=O)N(CC(=O)NCc2ccco2)c2ccc(F)cc2)cc1, the inhibition is reported as 19.3%. In the case of CC(=O)N1CCN(C(=O)c2cc(-c3ccc(Cl)s3)nc3ccccc23)CC1, the inhibition is reported as 26.1% (active). For CSCCC(NC(=O)COc1ccccc1)C(=O)OCCOc1ccc(Br)cc1 (stereo not given), the inhibition was 21.9% (active). Work on Cc1ccc(-n2c(C)cc(/C=N\NC(=O)CC(=O)NC(C)C)c2C)cc1 yielded an inhibition of 7.15%. With O=C(NCCN1CCOCC1)c1ccccc1N1C(=O)[C@@H]2Cc3c([nH]c4ccccc34)C(c3cccc(Cl)c3)N2C1=O (stereo not given in full) the inhibition was 26.3% (active). With CC(=O)c1ccccc1OCc1ccc(C(=O)c2ccccc2)cc1 the inhibition was 27% (active). With COc1ccc(NC(=O)C2CCCN(S(=O)(=O)c3cccc4cccnc34)C2)cc1OC (stereo not given) the inhibition was 29.3% (active). With COc1ccc(-c2cc(C(=O)N(C)CC(=O)Nc3ccccc3Cl)c3ccccc3n2)cc1OC the inhibition was 27.4% (active). Work on Cc1cccc(C)c1NC(=O)CNC(=O)C1CCCC1 yielded an inhibition of 5.58%. For Cc1ccc2c(c1)N(CC(=O)NCCc1ccc(Cl)cc1)C(=O)c1cccnc1O2, the inhibition was 22.1% (active). In the case of COC(=O)Cc1nnn2c1[C@H](C)[C@H](c1ccccc1Br)OCC2, the inhibition is reported as 0.66%. For O=S(=O)(c1cccs1)N1CCCc2nc(-c3ccc(Br)cc3)ccc21, the inhibition was 33.3% (active). Work on O=C(COC(=O)c1c2c(nc3ccccc13)CCCC2)c1ccc(Br)s1 yielded an inhibition of 20.1%. For CCN=C1SC(CC(=O)Nc2ccc(C)cc2)C(=O)N1CC (stereo not given), the inhibition was 29.4% (active). For COc1ccc(-c2cc(C(=O)N(C)Cc3ccc(OC)c(OC)c3OC)c3ccccc3n2)cc1OC, the inhibition was 30.9% (active). In the case of CSc1nc(-c2ccccc2)nc(C(Cl)Cl)n1, the inhibition is reported as -4.34%. For CC(=O)Nc1ccc(NC(=O)COC(=O)C2CCC(C(C)(C)C)CC2)cc1 (stereo not given), the inhibition was 24.5% (active). Molecule Cc1ccc2cccc(OCCCOc3ccccc3CO)c2n1 has an inhibition of 20.3%. CCOc1cc(/C=N/NC(=O)c2cc(-c3ccccc3)nc3ccccc23)ccc1O showed an inhibition of 19%. With CC(C)(C)OC(=O)NCCCCCNC(=O)c1nc[nH]c1C(=O)NCc1ccccc1 the inhibition was 22% (active). In the case of COc1cc(OC)cc(C(=O)OCC(=O)Nc2sccc2C(N)=O)c1, the inhibition is reported as 27.8% (active). For N#Cc1cccc(NC(=O)COC(=O)c2ccccc2C(=O)c2ccc(Cl)c([N+](=O)[O-])c2)c1, the inhibition was 36.1% (active). For COc1ccc(Cl)cc1NC(=O)CCS(=O)(=O)c1cc2c(cc1C)NC(=O)CO2, the inhibition was 23.5% (active). COC(=O)c1sccc1NC(=O)c1cc(OC)c(OC)c(OC)c1 showed an inhibition of 21.3%. Work on CC/C(=N/Nc1ccccc1)c1cnnc(SC)n1 yielded an inhibition of 16.8%. For COc1ccc(CCNC(=O)c2ccc(CS(=O)(=O)c3ccc(Br)cc3)o2)cc1OC, the inhibition was 35% (active). With CCOc1ccc(N2CC(C(=O)N/N=C/c3sccc3C)CC2=O)cc1 (stereo not given) the inhibition was 10.5%. In the case of Cc1cccc(NC(=O)c2nc[nH]c2C(=O)NCC(=O)OCc2ccccc2)c1, the inhibition is reported as 26% (active). In the case of CCOC(=O)C1=C(NC(=S)NC(=O)c2ccccc2)c2ccccc2CC1(C)C, the inhibition is reported as 24.8% (active). In the case of Oc1ccc(/C=N/Nc2nc(-c3ccccc3F)nc3ccccc23)c(O)c1, the inhibition is reported as 38.2% (active). In the case of Cc1onc(-c2c(F)cccc2Cl)c1C(=O)Nc1cccc(S(=O)(=O)N2CCCCC2)c1, the inhibition is reported as 19.7%. In the case of Cc1cc(C(C)(C)C)oc1C(=O)N(CC(=O)NC1CCCC1)Cc1ccc(Cl)cc1, the inhibition is reported as 36% (active). For COc1ccc(N(CC(=O)N/N=C/c2cccs2)S(=O)(=O)c2ccc(OC)c(OC)c2)cc1, the inhibition was 25.2% (active). With COc1cc(/C=C2/C(=O)ON=C2C)ccc1OCc1ccccc1F the inhibition was 57.1% (active). For O=C(OCC(=O)N(CCc1ccccc1)Cc1ccccc1)c1ccccc1[N+](=O)[O-], the inhibition was 33.2% (active). For Nc1nonc1-n1nnc(C(=O)N/N=C/c2c[nH]c3ccccc23)c1-c1ccccc1, the inhibition was 29.3% (active). For COc1ccc(/C=C/C(=O)Nc2ccc(C34CC5CC(CC(O)(C5)C3)C4)cc2)cc1OC, the inhibition was 37% (active). With CCCCNc1c(-c2cccc(Sc3ccc(OC)cc3)c2)nc2ccccn12 the inhibition was 42.4% (active). For COC(=O)[C@@]1(Sc2ccc(C)cc2)CC(=O)N(c2cccc(SC)c2)[C@@H]1c1ccccc1, the inhibition was 21.8% (active). In the case of O=C(Nc1ccccc1-c1nnn(CC(=O)N2CCN(c3ccccc3)CC2)n1)c1cccs1, the inhibition is reported as 36.9% (active). Molecule O=C(CN1CCCSc2ccccc21)N1CCN(S(=O)(=O)c2cccc(F)c2)CC1 has an inhibition of 19.4%. Cc1cccc(NC(=O)c2ccc(COc3ccccc3[N+](=O)[O-])o2)n1 gave an inhibition of 15.8%. For COC(=O)C1=C(C)N(Cc2ccc(F)cc2)C(=S)NC1c1cccc(Cl)c1 (stereo not given), the inhibition was 23.3% (active). In the case of CCC(=O)Oc1cccc(C(=O)Nc2ccc(-c3nnc(-c4ccco4)o3)cc2)c1, the inhibition is reported as 26.1% (active). In the case of COc1cc2ccccc2cc1C(=O)Nc1ccc(NC(=O)c2cccs2)cc1, the inhibition is reported as 27.7% (active). C=CCc1cc(S(=O)(=O)c2ccc(O)c(CC=C)c2)ccc1O gave an inhibition of 18.2%. O=C(Nc1ccc(-c2nnc(-c3ccccc3)o2)cc1)c1ccc(Br)o1 showed an inhibition of 16%. With COc1ccc(C(=O)Nc2cccc(NC(=O)c3ccc(OC)cc3OC)n2)c(OC)c1 the inhibition was 22.6% (active). For COc1ccc(-c2cc(C(=O)Nc3ccccc3O)c3ccccc3n2)cc1, the inhibition was 32.2% (active). With Cc1ccc(SCc2c(C(=O)N/N=C/c3cccnc3)nnn2-c2nonc2N)cc1 the inhibition was 38.4% (active). For CSCCC(NC(=O)COc1ccccc1)C(=O)OCC(=O)c1cc2ccccc2o1 (stereo not given), the inhibition was 24.2% (active). For OC(c1ccccc1)(c1ccccc1)C1CCN(CCCOc2ccc(-c3ccsc3)cc2)CC1, the inhibition was 40.2% (active). In the case of Cc1ccc(C)c(N2CCN(C(=O)CCCCCn3c(=S)[nH]c4ccc(N5CCOCC5)cc4c3=O)CC2)c1, the inhibition is reported as 44.4% (active). In the case of CCOC(=O)C1C(c2ccc(OC)c(OC)c2)c2c([nH][nH]c2=O)CC1(C)O (stereo not given), the inhibition is reported as 25.2% (active). For COc1ccc(-c2cc(C(=O)N(C)Cc3ccccc3)c3ccccc3n2)cc1, the inhibition was 27.7% (active). For Oc1ccccc1N1CCN(c2ncnc3sc(-c4ccccc4)cc23)CC1, the inhibition was 30.2% (active). For O=C(N/N=C/c1ccc(Cl)c(Cl)c1)c1ccc2nc[nH]c2c1, the inhibition was 27.9% (active). In the case of O=C(N/N=C/c1ccc(OC(=O)c2ccccc2Cl)cc1)c1ccc(O)cc1, the inhibition is reported as 36.3% (active). For C[C@H](NC(=O)c1nc[nH]c1C(=O)NCC(=O)OC(C)(C)C)C(=O)OCc1ccccc1, the inhibition was 23.6% (active). CCOc1ccc(NC(=O)N2CC=C(n3c(=O)[nH]c4ccccc43)CC2)cc1 gave an inhibition of 19.3%. With COc1ccc(CN(C)C(=O)c2cc(-c3ccc(C)cc3C)nc3ccccc23)c(OC)c1OC the inhibition was 28% (active). For COc1cc(SC#N)ccc1N=Cc1c(C)[nH]n(-c2ccc(C)cc2)c1=O, the inhibition was 87.2% (active). With O=C(O)c1ccc(NC(=O)c2cn(-c3ccccc3)nc2-c2ccc(Cl)cc2)cc1 the inhibition was 36.1% (active). For Fc1ccc(/C=N/Nc2nc(-c3cccnc3)nc3ccccc23)cc1, the inhibition was 25.1% (active). For COc1ccc(S(=O)(=O)N2CCCC(C(=O)Nc3ccc(NC(=O)c4ccccn4)cc3)C2)cc1 (stereo not given), the inhibition was 29.2% (active). In the case of Cc1ccccc1OCC(=O)Nc1ccc(N2CCN(C(=O)C(C)C)CC2)c(Cl)c1, the inhibition is reported as 43.2% (active). With COc1ccc2[nH]c(=O)c(CN(Cc3cccnc3)S(=O)(=O)c3ccccc3F)cc2c1 the inhibition was 34.9% (active). In the case of CSc1ncnc2c1ncn2CC(=O)C1CCC2C3CCC4=CC(=O)CCC4(C)C3CCC12C (stereo not given), the inhibition is reported as 49.7% (active). For C/C(=N\Nc1ncc(Cl)cc1Cl)c1ccc(S(=O)(=O)NCc2ccco2)cc1, the inhibition was 28.7% (active). In the case of CSC(=S)N/N=C/c1c[nH]c2ccccc12, the inhibition is reported as 19.5%. For COc1ccc(CC(=O)Nc2c(C(N)=O)oc3ccccc23)cc1, the inhibition was 22.3% (active). With C=CCC[C@H](Cc1ccc(F)cc1)C(=O)OC[C@H](C)NC(=O)[C@H](CC=C)CC(=O)N(CCO)Cc1ccccc1 the inhibition was 27.6% (active). For COc1ccc(CCNC(=O)C(=O)NCC2OCCN2S(=O)(=O)c2ccc(OC)c(C)c2)cc1 (stereo not given), the inhibition was 23.7% (active).
